Unmarked numbers belong to inactive results. For some of these results: Potency and affinity values are given separately. Activity calls are given as the source filed them. Unless noted, how the calls were made is not given here.

A short description of experiment [1]: antimalarial activity against Dd2 strain (AID 2302;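 active means growth inhibition above 50% at the single 2 µM test dose, taken to imply half-maximal potency below 2 µM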;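 further: 0% = DMSO untreated growth and 100% = chloroquine plus artemisinin killed control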). The note with it: P. falciparum Dd2 in RBCs, LDH growth readout, 72 h; at 2 µM; stronger effect = higher value.
Experiment [2] can be described thus: HepG2 cytotoxicity, primary screen, cytotoxicity control for P. falciparum antimalarial project, cell-based, ATP luminescence (AID 2303;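 active means inhibition above 50%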;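 further: 0% = DMSO wells and 100% = digitonin-killed cells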). The note with it: HepG2 viability, 24-48 h, at 10 µM, stronger effect = higher value.
The target of experiment [3] is L-lactate dehydrogenase (Plasmodium falciparum (isolate CDC / Honduras)) (UniProt Q27743). Nature of the experiment: PfLDH activity inhibition – cell lysate, 3D7 strain, counter-screen for P. falciparum growth inhibition project (AID 2304).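 Further: 0% = vehicle and 100% = reference inhibitor.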 The note with it: P. falciparum 3D7 crude extract, LDH APAD/NBT absorbance; at 2 µM; stronger effect = higher value.
Experiment [4] can be described thus: inhibition of 3D7 malaria parasite growth – strain 3D7 (AID 2306).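 Further: 0% = DMSO wells and 100% = chloroquine plus artemisinin control wells.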 The conditions noted are these: P. falciparum 3D7 erythrocytic growth, LDH absorbance, 72 h; at 2 µM; stronger effect = higher value.
Experiment [5] concerns the target Calcium-dependent protein kinase 1 (Plasmodium falciparum (isolate 3D7)) (UniProt P62344). Description: PfCDPK1 kinase inhibitors, biochemical, TCAMS library (AID 1159585; cut-off not given, nearly all actives have IC50 up to about 0.98 µM;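 further: inhibitors leave more ATP so luminescence rises with inhibition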). The conditions noted are these: recombinant PfCDPK1, Kinase-Glo ATP depletion luminescence.
Experiment [6] has as its target Plasmodium falciparum protein kinase 6 (PK6, PF3D7_1337100) (UniProt Q8IDW1). Nature of the experiment: PfPK6 kinase inhibitors, biochemical, TCAMS library (AID 1159586). The note with it: recombinant PfPK6, Kinase-Glo ATP depletion luminescence. On the technique in general: Kinase-Glo measures the ATP left after a reaction by luminescence.
Experiment [7] has as its target Protein kinase 7 (PK7), Plasmodium falciparum 3D7 (PF3D7_0213400) (UniProt Q7YTF7). Description: inhibition of Plasmodium PK7 catalytic activity – biochemical, TCAMS antimalarial set, Kinase-Glo luminescence (AID 1159587). The note with it: recombinant PfPK7, Kinase-Glo ATP depletion luminescence.
In experiment [8] the target is Calcium-dependent protein kinase 4 (Plasmodium falciparum (isolate 3D7)) (UniProt Q8IBS5). Nature of the experiment: PfCDPK4 kinase inhibitors, biochemical, TCAMS library (AID 1159588; cut-off not given, nearly all actives have IC50 up to about 0.91 µM). The conditions noted are these: recombinant PfCDPK4, Kinase-Glo ATP depletion luminescence.
Calcium-dependent protein kinase 4 (Plasmodium falciparum (isolate 3D7)), sequence (Q8IBS5 whole entry, looked up): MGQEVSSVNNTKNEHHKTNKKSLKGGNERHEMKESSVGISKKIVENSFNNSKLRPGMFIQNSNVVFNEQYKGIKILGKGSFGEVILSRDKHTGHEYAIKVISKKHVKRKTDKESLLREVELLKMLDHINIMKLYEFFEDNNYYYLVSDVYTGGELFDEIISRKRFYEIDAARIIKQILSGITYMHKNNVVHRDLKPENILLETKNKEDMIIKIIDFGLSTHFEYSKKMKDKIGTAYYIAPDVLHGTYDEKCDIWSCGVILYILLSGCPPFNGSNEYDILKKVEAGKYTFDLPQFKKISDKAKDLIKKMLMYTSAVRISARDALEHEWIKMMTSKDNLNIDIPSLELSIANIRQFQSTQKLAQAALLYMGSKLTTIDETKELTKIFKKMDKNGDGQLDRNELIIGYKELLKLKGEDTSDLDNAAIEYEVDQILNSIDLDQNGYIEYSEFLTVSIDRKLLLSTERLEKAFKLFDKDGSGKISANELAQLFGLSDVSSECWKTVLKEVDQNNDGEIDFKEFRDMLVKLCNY

Plasmodium falciparum protein kinase 6 (PK6, PF3D7_1337100), sequence (Q8IDW1 1-305): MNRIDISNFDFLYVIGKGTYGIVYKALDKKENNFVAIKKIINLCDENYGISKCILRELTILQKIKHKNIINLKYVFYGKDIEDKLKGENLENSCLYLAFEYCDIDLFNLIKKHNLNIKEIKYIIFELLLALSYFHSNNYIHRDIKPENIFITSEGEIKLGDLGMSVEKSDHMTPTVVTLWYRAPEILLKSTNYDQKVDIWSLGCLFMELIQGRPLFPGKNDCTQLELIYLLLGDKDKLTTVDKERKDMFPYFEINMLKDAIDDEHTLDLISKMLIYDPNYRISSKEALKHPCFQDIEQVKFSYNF
Calcium-dependent protein kinase 1 (Plasmodium falciparum (isolate 3D7)), sequence (P62344 whole entry, looked up): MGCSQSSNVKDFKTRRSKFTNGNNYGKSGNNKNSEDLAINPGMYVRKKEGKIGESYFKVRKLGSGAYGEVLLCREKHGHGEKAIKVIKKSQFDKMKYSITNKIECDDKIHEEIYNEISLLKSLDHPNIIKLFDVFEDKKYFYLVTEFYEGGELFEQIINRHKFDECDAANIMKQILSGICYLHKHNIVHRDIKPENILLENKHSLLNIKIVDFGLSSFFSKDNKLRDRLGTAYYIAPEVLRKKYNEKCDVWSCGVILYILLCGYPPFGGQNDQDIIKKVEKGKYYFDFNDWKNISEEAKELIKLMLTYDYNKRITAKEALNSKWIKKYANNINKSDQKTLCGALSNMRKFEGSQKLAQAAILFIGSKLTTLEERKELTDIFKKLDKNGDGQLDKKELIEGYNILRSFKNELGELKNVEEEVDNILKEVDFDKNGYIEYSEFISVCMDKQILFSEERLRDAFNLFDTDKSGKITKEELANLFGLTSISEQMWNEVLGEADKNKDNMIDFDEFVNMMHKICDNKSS
Protein kinase 7 (PK7), Plasmodium falciparum 3D7 (PF3D7_0213400), sequence (Q7YTF7 1-343): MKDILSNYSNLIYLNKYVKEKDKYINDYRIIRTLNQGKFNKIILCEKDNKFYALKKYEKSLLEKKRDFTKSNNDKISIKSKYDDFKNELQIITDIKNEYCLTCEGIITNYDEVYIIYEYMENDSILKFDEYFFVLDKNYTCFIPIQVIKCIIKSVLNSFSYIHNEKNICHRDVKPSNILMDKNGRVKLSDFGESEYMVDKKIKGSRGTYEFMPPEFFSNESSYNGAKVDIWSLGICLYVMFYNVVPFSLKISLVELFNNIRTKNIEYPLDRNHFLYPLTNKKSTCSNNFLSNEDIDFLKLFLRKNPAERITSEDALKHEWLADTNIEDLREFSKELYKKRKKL
L-lactate dehydrogenase (Plasmodium falciparum (isolate CDC / Honduras)), sequence (Q27743 whole entry, looked up): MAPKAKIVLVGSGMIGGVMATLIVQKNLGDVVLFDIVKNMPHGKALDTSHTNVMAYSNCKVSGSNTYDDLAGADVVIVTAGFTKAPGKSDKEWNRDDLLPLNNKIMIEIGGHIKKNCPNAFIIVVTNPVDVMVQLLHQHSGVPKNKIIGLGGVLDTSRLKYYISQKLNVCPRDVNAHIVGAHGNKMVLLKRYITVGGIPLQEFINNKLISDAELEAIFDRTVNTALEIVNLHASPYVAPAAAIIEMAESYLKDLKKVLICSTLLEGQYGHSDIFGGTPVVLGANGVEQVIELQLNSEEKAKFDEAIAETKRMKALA

In the case of `CN(C)CCNCc1cccc(-c2ccc3c(Nc4ccc(F)cc4Cl)ccnc3c2)c1`, the growth inhibition was 98% (active) in experiment [1] and 102% (active) in experiment [4]. The inhibition (as a rule, the relative decrease from the control value, in per cent) in experiment [2] was 17%; in experiment [3], 1%. The result in experiment [5], in experiment [6], in experiment [7] and in experiment [8] was inactive.
Take `CC(C)(C)CC(C)(C)c1ccc(O)c(C(=O)Nc2ccc([N+](=O)[O-])cc2)c1`: the growth inhibition in experiment [1] was 99% (active); in experiment [4], 97% (active). In addition, the figures for the inhibition in experiment [2] and in experiment [3] were 80% (active) and 5%, respectively. In addition, the outcome in experiment [5], in experiment [6], in experiment [7] and in experiment [8] was inactive.
Consider `Oc1ccc2nc(NCCCc3ccccc3)nc(NCCCc3ccccc3)c2c1`, for which the growth inhibition was 93% (active) in experiment [1] and 101% (active) in experiment [4]. The results for the inhibition in experiment [2] and in experiment [3] were 5% and -3%, respectively. Further, the outcome in experiment [5], in experiment [6], in experiment [7] and in experiment [8] was inactive.
In the case of `O=C(Nc1cccc(CN2CCCN(Cc3ccsc3)CC2)c1)c1ccc(-c2ccccc2)cc1`, the growth inhibition in experiment [1] was 11%; in experiment [4] it was 90% (active). Moreover, the inhibition is 30% in experiment [2] and -4% in experiment [3]. The outcome in experiment [5], in experiment [6], in experiment [7] and in experiment [8] was inactive.
As to `COc1ccc(Nc2nccc(-c3ccc(NC(=O)c4cc5cc(F)ccc5[nH]4)cc3)n2)cc1`, the results for the growth inhibition in experiment [1] and in experiment [4] were 26% and 91% (active), respectively. The values for the inhibition in experiment [2] and in experiment [3] were 21% and -2%, respectively. The outcome in experiment [5], in experiment [6], in experiment [7] and in experiment [8] was inactive.
`COc1ccccc1CNC(=O)C(=O)Nc1c(-c2ccccc2)[nH]c2ccccc12`: the growth inhibition in experiment [1] was 91% (active); in experiment [4], 99% (active). The inhibition in experiment [2] is 0%; in experiment [3], -2%. For the same molecule, the outcome in experiment [5], in experiment [6], in experiment [7] and in experiment [8] was inactive.
As to `Cc1cc(NCCC(=O)Nc2ccccc2)nc(NCCc2cccs2)n1`, the results for the growth inhibition in experiment [1] and in experiment [4] were 20% and 99% (active), respectively. Further, the inhibition in experiment [2] was 26%; in experiment [3], 0%. Also, the outcome in experiment [5], in experiment [6], in experiment [7] and in experiment [8] was inactive.
On to `COc1cccc(CNC(=O)NC2CCN(c3ccnc(Nc4cc(OC)c(OC)c(OC)c4)n3)C2)c1` (stereo not given), for which the growth inhibition is 84% (active) in experiment [1] and 93% (active) in experiment [4]. Also, the values for the inhibition in experiment [2] and in experiment [3] were 15% and -6%, respectively. Besides, the outcome in experiment [5], in experiment [6], in experiment [7] and in experiment [8] was inactive.
As to `O=C(NCCc1cccc(F)c1)c1ccc(N2CCN(c3ccncc3)CC2)cn1`, the growth inhibition was 7% in experiment [1] and 94% (active) in experiment [4]. For the same molecule, the inhibition in experiment [2] was 4%; in experiment [3], -3%. Also, the result in experiment [5], in experiment [6], in experiment [7] and in experiment [8] was inactive.
As for `Nc1c(Cl)cc(C(O)CNCCCCCCOCCC=C2CCOCC2)cc1Cl` (stereo not given), the growth inhibition in experiment [1] was 9%; in experiment [4] it was 100% (active). In addition, the results for the inhibition in experiment [2] and in experiment [3] were 7% and 0%, respectively. Also, the outcome in experiment [5], in experiment [6], in experiment [7] and in experiment [8] was inactive.
On to `Cc1cc(N)c2cc(NC(=O)CCC(=O)Nc3ccc4nc(C)cc(N)c4c3)ccc2n1`, for which the growth inhibition in experiment [1] was 77% (active); in experiment [4], 85% (active). Also, the figures for the inhibition in experiment [2] and in experiment [3] were -2% and 1%, respectively. The outcome in experiment [5], in experiment [6], in experiment [7] and in experiment [8] was inactive.
With `O=C(Nc1cccc(CN2CCCN(Cc3ccc(O)cc3)CC2)c1)c1ccc(-c2ccccc2)cc1`, the growth inhibition in experiment [1] was 93% (active); in experiment [4], 100% (active). Moreover, the inhibition was 33% in experiment [2] and -8% in experiment [3]. For the same molecule, the outcome in experiment [5], in experiment [6], in experiment [7] and in experiment [8] was inactive.
Regarding `O=C(NCCc1ccccc1)N(Cc1cccc(-c2ccc(CNCc3ccc4c(c3)OCO4)cc2)c1)C1CCN(Cc2ccccc2)CC1`, the growth inhibition was 70% (active) in experiment [1] and 94% (active) in experiment [4]. The inhibition in experiment [2] was 11%; in experiment [3], -2%. Besides, the outcome in experiment [5], in experiment [6], in experiment [7] and in experiment [8] was inactive.
Consider `O=C(NCCCc1ccccc1)c1csc(C2CCCN(C(=O)c3ccc(O)c(-c4ccccc4)c3)C2)n1` (stereo not given), for which the growth inhibition in experiment [1] and in experiment [4] was 97% (active) each time. Further, the inhibition in experiment [2] and in experiment [3] was 5% in each case. Moreover, the result in experiment [5], in experiment [6], in experiment [7] and in experiment [8] was inactive.
`Cc1cc(NN=Cc2ccccc2[N+](=O)[O-])c2cc(C(F)(F)F)ccc2n1`: the growth inhibition in experiment [1] is 39%; in experiment [4] it was 97% (active). In addition, the inhibition is -5% in experiment [2] and 1% in experiment [3]. The outcome in experiment [5], in experiment [6], in experiment [7] and in experiment [8] was inactive.
`O=C(Nc1cccc(Oc2ccccc2)c1)N[C@H]1CCN(Cc2ccc(OCCCN3CCCCC3)cc2)C1`: the growth inhibition in experiment [1] is 70% (active); in experiment [4], 101% (active). In addition, the inhibition in experiment [2] was 94% (active); in experiment [3] it was -2%. The result in experiment [5], in experiment [6], in experiment [7] and in experiment [8] was inactive.
Take `COc1cc(C(=O)NC2CCN(Cc3ccccc3)CC2)ccc1-c1nc2c(Cl)cc(C(F)(F)F)cc2[nH]1`: the growth inhibition in experiment [1] was 56% (active); in experiment [4], 103% (active). For the same molecule, the inhibition in experiment [2] is 7%; in experiment [3], 1%. The outcome in experiment [5], in experiment [6], in experiment [7] and in experiment [8] was inactive.
Take `CCn1cnc2c(N3CCCS3(=O)=O)cc(C(=O)N[C@@H](Cc3ccccc3)[C@H](O)CNC(C)(C)c3cccc(C(F)(F)F)c3)cc21`: the growth inhibition is 97% (active) in experiment [1] and 99% (active) in experiment [4]. Moreover, the results for the inhibition in experiment [2] and in experiment [3] were 9% and -1%, respectively. Moreover, the outcome in experiment [5], in experiment [6], in experiment [7] and in experiment [8] was inactive.
Regarding `COc1ccc(NC(=O)[C@H](Cc2ccccc2)Nc2cc(C)nc(NCc3ccccc3C)n2)cc1`, the figures for the growth inhibition in experiment [1] and in experiment [4] were 71% (active) and 101% (active), respectively. The values for the inhibition in experiment [2] and in experiment [3] were 16% and 2%, respectively. The outcome in experiment [5], in experiment [6], in experiment [7] and in experiment [8] was inactive.
With `COc1cc2nc(NCCCN3CCCCC3)nc(NCc3ccccc3)c2cc1OC`, the growth inhibition in experiment [1] is 3%; in experiment [4] it was 102% (active). Besides, the inhibition in experiment [2] is 12%; in experiment [3], 1%. The result in experiment [5], in experiment [6], in experiment [7] and in experiment [8] was inactive.

These data come from PubChem BioAssay.
